Experimental data reported in PubChem BioAssay.
The source made the active and inactive calls.

assay: cell viability in Huh7 cells, primary screen, cytotoxicity control for HCV replication inhibitor project, CellTiter-Glo luminescence, basal, 48 h (AID 1143); settings: Huh7 HCV replicon, higher = more signal, called active from +8 up or from −8 down;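 note: Huh7 hepatoma cells carrying a hepatitis C replication reporter with no stimulus; test concentration not given here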

SMILES	z-score
C=C(CCCC)C(=O)CC[C@@H](OC(C)=O)c1ccc(OCCO)cc1	-0.742 (inactive)
CN1C(=O)C2CC=C(C3=CCO[C@@H]3[C@H]3CCCN3S(=O)(=O)c3ccccc3[N+](=O)[O-])CC2C1=O (some centres undefined)	0.459 (inactive)
CC(C)[Si](C#Cc1ccccc1)(O[C@H](c1ccccc1)c1cn(Cc2ccccc2)nn1)C(C)C	-2.32 (inactive)
COCCOC(=O)N1C(=O)[C@@]2(c3cc(C#CCNC(N)=O)ccc31)[C@H](C(N)=O)[C@H]1C(=O)O[C@H](c3ccccc3)[C@H](c3ccccc3)N1[C@@H]2c1ccc(O)cc1	0.29 (inactive)
[N-]=[N+]=NCc1ccccc1C[C@]1(C(=O)N2CCCCC2)COC(c2ccc(OCCCO)cc2)=N1	-4.72 (inactive)
C=CCNC(=O)[C@H]1[C@@H]2C(=O)O[C@@H](c3ccccc3)[C@@H](c3ccccc3)N2[C@@H](c2ccc(OCCO)cc2)[C@]12C(=O)N(C(=O)OCCOC)c1ccc(C#CCC(C(=O)OC)C(=O)OC)cc12	-1.17 (inactive)
CCCCC(=C=CC[C@@H](O)c1ccccc1OCCO)C[C@@H](O)c1ccccn1	-0.675 (inactive)
COC(=O)C(CC#Cc1ccc2c(c1)[C@]1(C(=O)N2)[C@H](C(=O)NC[C@H](O)c2ccccc2)[C@H]2C(=O)O[C@H](c3ccccc3)[C@H](c3ccccc3)N2[C@@H]1c1ccc(O)cc1)C(=O)OC	-0.187 (inactive)
COCCOC(=O)N1C(=O)[C@@]2(c3cc(C#CC4=CCCCC4)ccc31)[C@H](c1ccc(O)cc1)N1[C@H](c3ccccc3)[C@H](c3ccccc3)OC(=O)[C@H]1[C@@H]2C(=O)N1CCc2cc(OC)c(OC)cc2C1	-0.713 (inactive)
